Data published in PubChem BioAssay (EPA / NIEHS).
Results filed as inconclusive are left out. Calls of active or inactive are those of the source. The calls were made as follows: active = hit-call score of the fitted dose curve at least 0.9, where 1 is the maximum; inconclusive = response in the unintended direction; inactive = score below 0.9.

Experiments:
[1] = biological target: human FYN Proto-Oncogene, Src family Tyrosine Kinase (Fyn), FYN (gene 2534) (UniProt P06241); experiment: NVS_ENZ_hFyn: NovaScreen (NVS) Enzymatic Assay for human FYN Proto-Oncogene, Src family Tyrosine Kinase (Fyn) (AID 2283161)
How it was run: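 Cell-free kinase activity read by fluorescence after mobility-shift separation of substrate and product, 1 h post-dose. Initial single concentration 25 uM in duplicate, then concentration-response follow-up; DMSO baseline.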

[2] = biological target: human Matrix Metalloproteinase-7 (MMP7), MMP7 (gene 4316) (UniProt P09237); experiment: NVS_ENZ_hMMP7: NovaScreen (NVS) Enzymatic Assay for human Matrix Metalloproteinase-7 (MMP7) (AID 2283183)
How it was run: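 Compounds first tested at 25 uM in duplicate, then at up to 50 uM in concentration series if active. Protease activity measured by fluorescence intensity 1 h after dosing, with fitting relative to DMSO.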

[3] = biological target: human MAP Kinase-Activated Protein Kinase 2 (MAPKAPK2), MAPKAPK2 (gene 9261) (UniProt P49137); experiment: NVS_ENZ_hMAPKAPK2: NovaScreen (NVS) Enzymatic Assay for human MAP Kinase-Activated Protein Kinase 2 (MAPKAPK2) (AID 2283178)
How it was run: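 Chemicals screened in duplicate at 25 uM, then to 50 uM top concentration in concentration-response, against recombinant human MAPKAPK2; substrate conversion read 1 hr post-dosing by fluorescence after electrophoretic mobility-shift separation, loss-of-signal relative to DMSO.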

[4] = biological target: human Ephrin type-A Receptor 1 (EphA1), EPHA1 (gene 2041) (UniProt P21709); experiment: NVS_ENZ_hEphA1: NovaScreen (NVS) Enzymatic Assay for human Ephrin type-A Receptor 1 (EphA1) (AID 2283158);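 also: activity is signal loss versus DMSO meaning EphA1 kinase inhibition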
How it was run: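 Recombinant kinase, fluorescent substrate, mobility-shift separation, fluorescence read at 1 h. Single-point duplicates at 25 uM; hits (e.g., ≥30% inhibition) run singleton concentration-response, max 50 uM. DMSO = negative control/baseline.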

[5] = biological target: human Janus Kinase 2 (Jak2), JAK2 (gene 3717) (UniProt O60674); experiment: NVS_ENZ_hJak2: NovaScreen (NVS) Enzymatic Assay for human Janus Kinase 2 (Jak2) (AID 2283169)
How it was run: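 Single-point duplicate screen at 25 uM, with hits run in concentration series to a 50 uM top dose. Substrate-product separation by mobility shift with fluorescence detection, 1 h post-dosing; DMSO baseline.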

[6] = biological target: Mitogen-activated protein kinase 3 (Homo sapiens) (UniProt P27361); experiment: NVS_ENZ_hMAPK3: NovaScreen (NVS) Enzymatic Assay for human Mitogen-Activated Protein Kinase 3 (MAPK 3) (AID 2283177)
How it was run: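 Chemicals were first tested in duplicate at 25 uM, with hits re-run as concentration series (max 50 uM). Recombinant enzyme activity, measured 1 h post-dose in a cell-free format, was read by fluorescence/mobility shift relative to DMSO.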

[7] = biological target: human Matrix Metalloproteinase-2 (MMP2), MMP2 (gene 4313) (UniProt P08253); experiment: NVS_ENZ_hMMP2: NovaScreen (NVS) Enzymatic Assay for human Matrix Metalloproteinase-2 (MMP2) (AID 2283184)
How it was run: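 Compounds first screened in duplicate at a single 25 uM, with actives followed up in concentration series. Recombinant human MMP2 cleaves a fluorogenic substrate; fluorescence taken at 1 h, inhibition fitted relative to DMSO.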

[8] = biological target: human LYN Proto-Oncogene, Src family Tyrosine Kinase (LynA), LYN (gene 4067) (UniProt P07948); experiment: NVS_ENZ_hLynA: NovaScreen (NVS) Enzymatic Assay for human LYN Proto-Oncogene, Src family Tyrosine Kinase (LynA) (AID 2283173)
How it was run: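 Recombinant kinase with fluorescent substrate; product separated from substrate by electrophoretic mobility shift and read 1 h after dosing. Duplicate screen at 25 uM, then concentration-response up to 50 uM; activity scored as signal loss against DMSO.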

[9] = biological target: human Mitogen-Activated Protein Kinase 1 (MAPK 1), MAPK1 (gene 5594) (UniProt P28482); experiment: NVS_ENZ_hMAPK1: NovaScreen (NVS) Enzymatic Assay for human Mitogen-Activated Protein Kinase 1 (MAPK 1) (AID 2283175)
How it was run: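 Cell-free recombinant human MAPK1 enzymatic assay, fluorescence/electrophoretic mobility shift read at 1 h; loss of signal vs DMSO. Primary screen in duplicate at 25 uM; actives (e.g. ≥30% inhibition) run as concentration-response up to 50 uM.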

[10] = biological target: human Matrix Metalloproteinase-3 (MMP3), MMP3 (gene 4314) (UniProt P08254); experiment: NVS_ENZ_hMMP3: NovaScreen (NVS) Enzymatic Assay for human Matrix Metalloproteinase-3 (MMP3) (AID 2283185)
How it was run: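 Fluorescent substrate turnover by recombinant MMP3 read after 1 h, signal loss scored against DMSO. Compounds first run in duplicate at 25 uM single dose, then actives confirmed by concentration series.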

[11] = biological target: human Fibroblast Growth Factor Receptor 1 (FGFR1), FGFR1 (gene 2260) (UniProt P11362); experiment: NVS_ENZ_hFGFR1: NovaScreen (NVS) Enzymatic Assay for human Fibroblast Growth Factor Receptor 1 (FGFR1) (AID 2283159);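 as to AC50: hits lower the signal so potencies describe inhibitors of the kinase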
How it was run: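 Cell-free recombinant kinase with fluorescent substrate, product separated by electrophoretic mobility shift; read 1 hour after dosing, loss of signal relative to DMSO. Initial screen in duplicate at 25 uM, actives followed in concentration series.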

[12] = biological target: Protein deacetylase HDAC6 (Homo sapiens) (UniProt Q9UBN7); experiment: NVS_ENZ_hHDAC6: NovaScreen (NVS) Enzymatic Assay for human Histone Deacetylase 6 (HDAC6) (AID 2283164)
How it was run: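 Concentration-response runs up to 50 uM followed a duplicate 25 uM single-point screen. Deacetylase activity of recombinant human HDAC6 read by fluorescence after 1 h, with mobility-shift separation of substrate and product; DMSO as baseline.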

[13] = biological target: human IkappaB Kinase alpha (IKKa), CHUK (gene 1147) (UniProt O15111); experiment: NVS_ENZ_hIKKa: NovaScreen (NVS) Enzymatic Assay for human IkappaB Kinase alpha (IKKa) (AID 2283167)
How it was run: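 Compounds first run in duplicate at 25 uM, those meeting threshold (e.g. 30% inhibition) retested to maximum 50 uM. Enzyme activity of recombinant IKKa measured by fluorescence with electrophoretic mobility shift separation, 1 hour post-dosing, DMSO baseline.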

[14] = biological target: human Mitogen- and Stress-activated Protein Kinase-1 (Msk1), RPS6KA5 (gene 9252) (UniProt O75582); experiment: NVS_ENZ_hMsk1: NovaScreen (NVS) Enzymatic Assay for human Mitogen- and Stress-activated Protein Kinase-1 (Msk1) (AID 2283187)
How it was run: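 Chemicals first run in duplicate at 25 uM, with actives followed up in singleton concentration series to 50 uM maximum. Enzyme activity came from substrate/product mobility-shift separation with fluorescence detection after 1 h incubation of the recombinant protein.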

[15] = biological target: human MET Proto-Oncogene, Receptor Tyrosine Kinase (MET), MET (gene 4233) (UniProt P08581); experiment: NVS_ENZ_hMet: NovaScreen (NVS) Enzymatic Assay for human MET Proto-Oncogene, Receptor Tyrosine Kinase (MET) (AID 2283180)
How it was run: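 Hits from a 25 uM duplicate screen were retested in concentration series up to 50 uM. Enzyme activity was measured by fluorescence after electrophoretic separation of product from substrate, 1 h after compound addition, relative to DMSO.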

[16] = biological target: Histone deacetylase 3 (Homo sapiens) (UniProt O15379); experiment: NVS_ENZ_hHDAC3: NovaScreen (NVS) Enzymatic Assay for human Histone Deacetylase 3 (HDAC3) (AID 2283163)
How it was run: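 Cell-free enzyme format: loss of fluorescent product after mobility-shift separation, 1 h incubation, recombinant human HDAC3. Single 25 uM duplicate screen first, then concentration series to a 50 uM top for hits; DMSO as baseline.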

[17] = biological target: human c-Jun N-terminal Kinases (JNK2), MAPK9 (gene 5601) (UniProt P45984); experiment: NVS_ENZ_hJNK2: NovaScreen (NVS) Enzymatic Assay for human c-Jun N-terminal Kinases (JNK2) (AID 2283171)
How it was run: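 Chemicals first tested in duplicate at 25 uM, then in singleton concentration series up to 50 uM, against extracted JNK2 enzyme. Activity loss read by fluorescence with mobility-shift separation 1 h post-dose; DMSO baseline.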

[18] = biological target: Collagenase 3 (Homo sapiens) (UniProt P45452); experiment: NVS_ENZ_hMMP13: NovaScreen (NVS) Enzymatic Assay for human Matrix Metalloproteinase-13 (MMP13) (AID 2283182)
How it was run: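 Recombinant MMP13 cleaving fluorescent substrate, cell-free, measured 1 h after dosing. Primary duplicate screen at 25 uM; actives tested in concentration-response up to 50 uM; loss of signal relative to DMSO.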

[19] = biological target: human Matrix Metalloproteinase-1 (MMP1), MMP1 (gene 4312) (UniProt P03956); experiment: NVS_ENZ_hMMP1: NovaScreen (NVS) Enzymatic Assay for human Matrix Metalloproteinase-1 (MMP1) (AID 2283181)
How it was run: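 Cell-free fluorescent substrate assay of human MMP1, read after 1 h. A single 25 uM duplicate screen was followed by concentration series to a maximum of 50 uM for actives meeting threshold; inhibition analysed against DMSO baseline.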

[20] = biological target: human Insulin Receptor (InsR), INSR (gene 3643) (UniProt P06213); experiment: NVS_ENZ_hInsR: NovaScreen (NVS) Enzymatic Assay for human Insulin Receptor (InsR) (AID 2283168)
How it was run: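 Cell-free enzyme assay read 1 h post-dose by fluorescence after substrate/product mobility-shift separation. Duplicate 25 uM primary screen, then singleton concentration-response up to 50 uM for compounds passing threshold; loss of signal vs DMSO.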

Chain of human Ephrin type-A Receptor 1 (EphA1), EPHA1 (gene 2041) (P21709 whole entry, looked up): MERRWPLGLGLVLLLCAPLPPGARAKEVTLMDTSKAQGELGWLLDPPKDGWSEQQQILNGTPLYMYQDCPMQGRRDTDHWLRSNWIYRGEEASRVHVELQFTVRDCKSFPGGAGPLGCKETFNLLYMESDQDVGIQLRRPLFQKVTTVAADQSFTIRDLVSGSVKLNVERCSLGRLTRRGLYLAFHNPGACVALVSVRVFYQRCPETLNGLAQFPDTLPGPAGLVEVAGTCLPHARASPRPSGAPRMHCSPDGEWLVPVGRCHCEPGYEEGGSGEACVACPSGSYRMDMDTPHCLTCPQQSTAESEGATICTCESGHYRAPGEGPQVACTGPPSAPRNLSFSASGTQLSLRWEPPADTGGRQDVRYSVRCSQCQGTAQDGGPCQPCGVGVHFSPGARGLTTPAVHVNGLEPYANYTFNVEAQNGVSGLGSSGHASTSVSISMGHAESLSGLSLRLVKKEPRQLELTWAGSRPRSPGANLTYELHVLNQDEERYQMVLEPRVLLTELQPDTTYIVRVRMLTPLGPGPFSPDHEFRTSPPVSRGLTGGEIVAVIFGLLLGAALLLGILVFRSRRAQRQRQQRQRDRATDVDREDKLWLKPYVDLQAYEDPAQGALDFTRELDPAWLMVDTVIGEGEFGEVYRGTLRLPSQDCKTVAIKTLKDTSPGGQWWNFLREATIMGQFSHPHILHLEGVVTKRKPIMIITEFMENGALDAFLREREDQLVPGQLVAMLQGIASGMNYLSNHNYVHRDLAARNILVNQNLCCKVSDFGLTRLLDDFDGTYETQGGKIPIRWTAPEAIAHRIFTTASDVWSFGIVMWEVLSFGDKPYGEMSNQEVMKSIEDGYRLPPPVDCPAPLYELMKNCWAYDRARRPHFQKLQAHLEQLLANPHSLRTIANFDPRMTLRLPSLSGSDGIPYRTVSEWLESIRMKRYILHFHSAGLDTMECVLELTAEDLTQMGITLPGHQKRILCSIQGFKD
Chain of human FYN Proto-Oncogene, Src family Tyrosine Kinase (Fyn), FYN (gene 2534) (P06241 whole entry, looked up): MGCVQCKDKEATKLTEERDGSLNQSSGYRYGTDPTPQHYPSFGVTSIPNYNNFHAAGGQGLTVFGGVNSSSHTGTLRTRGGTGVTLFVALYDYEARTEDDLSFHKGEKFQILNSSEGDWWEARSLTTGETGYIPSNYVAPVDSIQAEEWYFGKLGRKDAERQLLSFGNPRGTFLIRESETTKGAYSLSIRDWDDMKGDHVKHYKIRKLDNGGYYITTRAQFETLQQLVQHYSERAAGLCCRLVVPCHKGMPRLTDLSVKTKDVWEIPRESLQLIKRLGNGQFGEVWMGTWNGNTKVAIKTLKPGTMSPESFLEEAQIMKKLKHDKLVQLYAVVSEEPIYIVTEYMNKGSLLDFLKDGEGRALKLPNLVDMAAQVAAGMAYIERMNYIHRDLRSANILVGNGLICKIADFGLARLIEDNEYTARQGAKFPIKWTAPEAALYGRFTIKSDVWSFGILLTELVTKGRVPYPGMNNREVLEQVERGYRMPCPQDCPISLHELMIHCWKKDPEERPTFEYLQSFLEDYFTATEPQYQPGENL
Chain of human Matrix Metalloproteinase-2 (MMP2), MMP2 (gene 4313) (P08253 whole entry, looked up): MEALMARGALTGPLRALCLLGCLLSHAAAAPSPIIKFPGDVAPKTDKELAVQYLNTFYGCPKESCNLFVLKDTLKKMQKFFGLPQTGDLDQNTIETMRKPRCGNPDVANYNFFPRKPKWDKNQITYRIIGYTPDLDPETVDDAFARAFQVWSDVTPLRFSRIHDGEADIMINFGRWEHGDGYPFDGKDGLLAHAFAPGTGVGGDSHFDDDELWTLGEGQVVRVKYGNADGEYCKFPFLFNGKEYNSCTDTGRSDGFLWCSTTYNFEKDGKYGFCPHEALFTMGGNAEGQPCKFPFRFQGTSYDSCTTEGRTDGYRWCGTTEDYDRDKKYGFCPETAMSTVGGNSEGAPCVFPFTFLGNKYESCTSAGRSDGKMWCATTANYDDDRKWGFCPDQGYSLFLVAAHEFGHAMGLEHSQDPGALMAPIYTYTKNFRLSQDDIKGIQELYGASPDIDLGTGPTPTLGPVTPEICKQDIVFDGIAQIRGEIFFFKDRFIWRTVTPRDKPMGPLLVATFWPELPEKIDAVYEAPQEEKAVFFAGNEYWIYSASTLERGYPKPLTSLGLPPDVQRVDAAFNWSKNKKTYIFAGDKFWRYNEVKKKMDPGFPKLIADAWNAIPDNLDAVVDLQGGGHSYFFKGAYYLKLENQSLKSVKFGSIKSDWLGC
Chain of human Fibroblast Growth Factor Receptor 1 (FGFR1), FGFR1 (gene 2260) (P11362 whole entry, looked up): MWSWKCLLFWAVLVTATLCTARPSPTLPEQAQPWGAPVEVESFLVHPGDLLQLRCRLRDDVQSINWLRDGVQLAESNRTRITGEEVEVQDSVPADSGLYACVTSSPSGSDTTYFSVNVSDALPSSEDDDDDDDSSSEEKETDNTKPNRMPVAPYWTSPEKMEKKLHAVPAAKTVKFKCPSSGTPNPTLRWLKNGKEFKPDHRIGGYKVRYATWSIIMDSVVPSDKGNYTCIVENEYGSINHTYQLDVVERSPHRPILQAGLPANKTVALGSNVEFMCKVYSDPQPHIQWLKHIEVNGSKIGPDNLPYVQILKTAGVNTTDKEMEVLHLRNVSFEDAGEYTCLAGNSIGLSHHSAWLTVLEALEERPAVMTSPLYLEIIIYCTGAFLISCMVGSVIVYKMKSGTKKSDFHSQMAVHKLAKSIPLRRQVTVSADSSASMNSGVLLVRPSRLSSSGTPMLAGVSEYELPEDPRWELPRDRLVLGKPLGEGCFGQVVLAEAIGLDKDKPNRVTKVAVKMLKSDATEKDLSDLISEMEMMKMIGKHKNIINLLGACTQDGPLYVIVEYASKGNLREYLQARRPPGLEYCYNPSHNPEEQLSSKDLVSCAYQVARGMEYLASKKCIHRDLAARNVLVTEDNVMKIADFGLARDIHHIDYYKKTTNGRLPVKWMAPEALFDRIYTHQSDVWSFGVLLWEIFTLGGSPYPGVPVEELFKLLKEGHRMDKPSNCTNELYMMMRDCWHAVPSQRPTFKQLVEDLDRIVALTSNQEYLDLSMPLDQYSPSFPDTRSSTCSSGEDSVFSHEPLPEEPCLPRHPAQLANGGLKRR
Chain of human Matrix Metalloproteinase-1 (MMP1), MMP1 (gene 4312) (P03956 whole entry, looked up): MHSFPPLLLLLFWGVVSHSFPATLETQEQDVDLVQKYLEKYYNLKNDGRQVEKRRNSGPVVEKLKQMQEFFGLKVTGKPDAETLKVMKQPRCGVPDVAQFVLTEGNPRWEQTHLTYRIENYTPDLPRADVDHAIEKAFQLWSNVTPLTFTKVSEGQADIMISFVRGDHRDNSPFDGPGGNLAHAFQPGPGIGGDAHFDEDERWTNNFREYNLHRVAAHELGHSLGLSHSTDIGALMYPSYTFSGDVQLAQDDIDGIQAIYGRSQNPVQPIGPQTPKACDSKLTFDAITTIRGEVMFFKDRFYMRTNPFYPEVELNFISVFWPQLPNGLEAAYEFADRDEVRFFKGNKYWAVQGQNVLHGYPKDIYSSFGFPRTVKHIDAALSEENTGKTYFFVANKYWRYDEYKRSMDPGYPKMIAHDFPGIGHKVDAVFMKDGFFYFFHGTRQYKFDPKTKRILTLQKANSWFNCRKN
Chain of human MAP Kinase-Activated Protein Kinase 2 (MAPKAPK2), MAPKAPK2 (gene 9261) (P49137 whole entry, looked up): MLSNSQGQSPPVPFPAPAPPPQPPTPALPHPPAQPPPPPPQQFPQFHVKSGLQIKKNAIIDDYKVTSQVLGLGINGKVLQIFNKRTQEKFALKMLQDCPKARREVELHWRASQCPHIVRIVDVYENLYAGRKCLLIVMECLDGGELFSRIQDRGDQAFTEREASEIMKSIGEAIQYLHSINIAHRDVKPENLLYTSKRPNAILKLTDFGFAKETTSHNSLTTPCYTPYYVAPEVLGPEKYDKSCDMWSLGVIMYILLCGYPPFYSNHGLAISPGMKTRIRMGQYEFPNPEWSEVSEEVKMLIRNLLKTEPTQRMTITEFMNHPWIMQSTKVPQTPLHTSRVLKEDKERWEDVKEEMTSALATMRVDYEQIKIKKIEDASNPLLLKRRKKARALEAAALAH
Chain of human Mitogen-Activated Protein Kinase 1 (MAPK 1), MAPK1 (gene 5594) (P28482 whole entry, looked up): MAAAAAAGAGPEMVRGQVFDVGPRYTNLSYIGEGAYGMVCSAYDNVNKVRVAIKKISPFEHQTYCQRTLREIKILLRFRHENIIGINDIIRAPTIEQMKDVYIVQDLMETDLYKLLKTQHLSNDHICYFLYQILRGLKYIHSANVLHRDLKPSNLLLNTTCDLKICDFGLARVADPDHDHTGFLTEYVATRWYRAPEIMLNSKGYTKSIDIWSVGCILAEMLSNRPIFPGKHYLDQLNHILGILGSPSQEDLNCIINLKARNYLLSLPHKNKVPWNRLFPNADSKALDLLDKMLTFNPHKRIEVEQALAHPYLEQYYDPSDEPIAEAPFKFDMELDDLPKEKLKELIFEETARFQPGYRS
Chain of Mitogen-activated protein kinase 3 (Homo sapiens) (P27361 whole entry, looked up): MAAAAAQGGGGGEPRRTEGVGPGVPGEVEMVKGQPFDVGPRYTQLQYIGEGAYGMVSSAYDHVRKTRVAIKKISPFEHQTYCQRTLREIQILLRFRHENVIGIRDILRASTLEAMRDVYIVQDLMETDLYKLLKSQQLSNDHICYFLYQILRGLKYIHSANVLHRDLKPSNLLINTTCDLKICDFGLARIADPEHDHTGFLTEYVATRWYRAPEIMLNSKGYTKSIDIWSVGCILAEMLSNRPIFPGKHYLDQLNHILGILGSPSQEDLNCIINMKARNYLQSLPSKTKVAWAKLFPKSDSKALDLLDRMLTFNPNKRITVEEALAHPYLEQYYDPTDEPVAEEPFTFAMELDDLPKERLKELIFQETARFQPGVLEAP
Chain of human Matrix Metalloproteinase-7 (MMP7), MMP7 (gene 4316) (P09237 whole entry, looked up): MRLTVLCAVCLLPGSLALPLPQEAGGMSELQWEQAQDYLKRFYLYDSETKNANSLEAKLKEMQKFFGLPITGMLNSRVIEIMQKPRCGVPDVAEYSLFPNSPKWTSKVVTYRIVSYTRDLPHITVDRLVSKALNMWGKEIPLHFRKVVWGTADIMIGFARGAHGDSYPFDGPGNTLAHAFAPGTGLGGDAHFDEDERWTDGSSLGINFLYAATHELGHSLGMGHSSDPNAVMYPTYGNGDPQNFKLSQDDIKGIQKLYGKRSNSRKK

Compound: CCC[CH2][Sn]([Cl])([CH2]CCC)[CH2]CCC
- outcome [1]: inactive
- AC50 [2]: 12.8 µM (active)

Compound: CC(C)N(Cc1ccccc1)C(=O)C(C)(C)C
- outcome [3]: inactive
- outcome [2]: inactive

Compound: COc1cc(C=O)cc2c1[C@H](COC(N)=O)[C@]1(OC(C)=O)ON2C[C@H]2[C@@H]1N2C(C)=O
- outcome [4]: inactive
- AC50 [5]: 0.00608 µM (active)
- outcome [6]: inactive

Compound: Clc1ccc(C(c2ccc(Cl)cc2)C(Cl)(Cl)Cl)cc1
- outcome [7]: inactive

Compound: CN(C)C(=O)Nc1ccc(Cl)cc1
- outcome [8]: inactive
- outcome [9]: inactive
- AC50 [7]: 17.9 µM (active)
- outcome [10]: inactive

Compound: CCN(CC)N=O
- outcome [11]: inactive
- outcome [1]: inactive
- outcome [12]: inactive
- outcome [13]: inactive
- outcome [3]: inactive
- outcome [14]: inactive

Compound: O=[N+]([O-])C(Br)(CO)CO
- outcome [15]: inactive

Compound: CCNS(=O)(=O)C(F)(F)C(F)(F)C(F)(F)C(F)(F)C(F)(F)C(F)(F)C(F)(F)C(F)(F)F
- outcome [4]: inactive
- outcome [11]: inactive
- outcome [16]: inactive
- outcome [17]: inactive
- outcome [6]: inactive
- outcome [15]: inactive
- outcome [2]: inactive
- outcome [14]: inactive

Compound: Cn1cc(-c2ccccc2)c(=O)c(-c2cccc(C(F)(F)F)c2)c1
- outcome [16]: inactive

Compound: Nc1ccc(Cl)cc1N
- outcome [16]: inactive
- outcome [3]: inactive

Compound: OCCCBr
- outcome [4]: inactive

Compound: Cc1ccc(N=C=O)cc1N=C=O
- AC50 [18]: 4.21 µM (active)
- AC50 [7]: 10.3 µM (active)
- AC50 [10]: 40 µM (active)

Compound: CN(C)[C@@H]1C(=O)C(C(N)=O)=C(O)[C@@]2(O)C(=O)C3=C(O)c4c(O)cccc4[C@@](C)(O)[C@H]3C[C@@H]12
- outcome [18]: inactive
- outcome [10]: inactive

Compound: C[C@]12C=CC3=C4CCC(=O)C=C4CC[C@H]3[C@@H]1CC[C@@H]2O
- outcome [6]: inactive

Compound: CCCCCCCCn1sccc1=O
- outcome [4]: inactive

Compound: c1ccc(NNc2ccccc2)cc1
- outcome [12]: inactive
- outcome [8]: inactive

Compound: CC(C)COC(=O)c1ccccc1C(=O)OCC(C)C
- outcome [2]: inactive

Compound: Oc1ccccc1Cl
- outcome [11]: inactive
- outcome [19]: inactive
- outcome [7]: inactive
- outcome [10]: inactive

Compound: COP(=S)(OC)SCN1C(=O)c2ccccc2C1=O
- AC50 [19]: 11.7 µM (active)

Compound: COC(=O)Nc1nc2ccccc2[nH]1
- AC50 [9]: 46.7 µM (active)

Compound: C=CCc1ccc2c(c1)OCO2
- outcome [11]: inactive

Compound: CNC(=O)Oc1cccc2c1OC(C)(C)C2
- outcome [1]: inactive
- outcome [7]: inactive

Compound: O=[N+]([O-])c1ccc(Oc2ccc(Cl)cc2Cl)cc1
- outcome [9]: inactive
- outcome [19]: inactive

Compound: CCCSC(=O)N(CCC)CCC
- outcome [3]: inactive

Compound: c1ccc2c(c1)-c1cccc3cccc-2c13
- outcome [1]: inactive
- outcome [20]: inactive
- AC50 [10]: 5.24 µM (active)

Compound: O=C(Oc1ccc(Br)cc1)N1CCN2CCC1CC2
- outcome [11]: inactive
- outcome [9]: inactive
- outcome [3]: inactive

Compound: Nc1ccc(Oc2ccc(N)cc2)cc1
- AC50 [7]: 19.2 µM (active)

Compound: ClCCOCCCl
- outcome [11]: inactive
- outcome [13]: inactive
- outcome [10]: inactive

Compound: O=C(Nc1ccccc1)c1ccccc1I
- outcome [9]: inactive
- outcome [18]: inactive
- outcome [2]: inactive

Compound: CCCCCCCCCCCCCN1CC(C)OC(C)C1 (stereo not given)
- outcome [1]: inactive
- outcome [20]: inactive

Compound: CCOc1cccc(C2(N3CCN(c4ccccc4)CC3)CCC(C)CC2)c1 (stereo not given)
- outcome [19]: inactive
- AC50 [18]: 17.7 µM (active)

Compound: Clc1ccc(Cl)c(Cl)c1
- outcome [8]: inactive
- outcome [10]: inactive

Compound: CCCCC(CC)COC(=O)c1ccc(C(=O)OCC(CC)CCCC)c(C(=O)OCC(CC)CCCC)c1 (stereo not given)
- outcome [4]: inactive
- outcome [11]: inactive

Compound: CCCCCOC(=O)c1ccccc1C(=O)OCCCCC
- outcome [7]: inactive

Compound: Oc1ccc2ccc3cccc4ccc1c2c34
- AC50 [11]: 14.9 µM (active)

Compound: [As]#[In]
- outcome [2]: inactive

Compound: Nc1ccc(N=Nc2ccccc2)cc1
- AC50 [19]: 16.9 µM (active)

Compound: CC(C)(C)C(O)(CCc1ccc(Cl)cc1)Cn1cncn1 (stereo not given)
- outcome [7]: inactive
- outcome [10]: inactive
